Measurements published in PubChem BioAssay AID1159580 (chemical genetic matrix, 2015).
Out of some 5,500 compounds screened, about 2,000 (36%) were called active. Inconclusive results (about 18%) are left out. No stated cut-off is given here; in the data, active means normalized growth mostly below about 0.91 (no sharp cut-off); inconclusive means no clear call, values can overlap the other calls; inactive means mostly above about 0.92. This is one part of the list.

Experiment: chemical genetic growth profiling, strain panel (AID 1159580);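 further: tested at 20 µM; growth read once vehicle control cultures reached saturation at 30 °C; 1 = growth at the plate median or of vehicle wells; lower values mean less growth of the strain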
Settings: growth OD

Measured: normalized growth

C[N+](C)(C)CC(=O)[O-]
inactive: S. cerevisiae deletion strains, locus YJR075W, strain HOC1, hits give low values 0.977 | S. cerevisiae deletion strains, locus YKL009W, strain mrt4, hits give low values 0.972 | S. cerevisiae deletion strains, locus YKL068W, hits give low values 0.976 | S. cerevisiae deletion strains, locus YKL085W, strain MDH1 (second series), hits give low values 0.978 | S. cerevisiae deletion strains, locus YKL085W, strain MDH1, hits give low values 0.978 | S. cerevisiae deletion strains, locus YKL160W, strain elf1, hits give low values 0.995 | S. cerevisiae deletion strains, locus YKL190W, strain CNB1, hits give low values 0.976 | S. cerevisiae deletion strains, locus YKR001C, strain vps1, hits give low values 0.982 | S. cerevisiae deletion strains, locus YKR026C, strain gcn3, hits give low values 1.02 | S. cerevisiae deletion strains, locus YKR091W, strain srl3, hits give low values 0.976 | S. cerevisiae deletion strains, locus YLL001W, strain dnm1, hits give low values 0.949 | S. cerevisiae deletion strains, locus YLL026W, hits give low values 0.982 | S. cerevisiae deletion strains, locus YLL041C, strain sdh2, hits give low values 0.963 | S. cerevisiae deletion strains, locus YLR027C, strain aat2, hits give low values 0.989 | S. cerevisiae deletion strains, locus YLR039C, strain RIC1, hits give low values 0.952 | S. cerevisiae deletion strains, locus YLR058C, strain SHM2, hits give low values 1 | S. cerevisiae deletion strains, locus YLR102C, strain apc9, hits give low values 0.992 | S. cerevisiae deletion strains, locus YLR113W, strain HOG1, hits give low values 0.981 | S. cerevisiae deletion strains, locus YLR221C, strain rsa3, hits give low values 1 | S. cerevisiae deletion strains, locus YLR258W, strain gsy2, hits give low values 0.985 | S. cerevisiae deletion strains, locus YLR262C, strain YPT6 (second series), hits give low values 0.948 | S. cerevisiae deletion strains, locus YLR262C, strain YPT6, hits give low values 0.938 | S. cerevisiae deletion strains, locus YLR268W, strain sec22, hits give low values 0.96 | S. cerevisiae deletion strains, locus YLR320W, strain mms22, hits give low values 1.01 | S. cerevisiae deletion strains, locus YLR330W, strain CHS5, hits give low values 0.99 | S. cerevisiae deletion strains, locus YLR342W, strain FKS1 (second series), hits give low values 1.04 | S. cerevisiae deletion strains, locus YLR342W, strain FKS1, hits give low values 0.988 | S. cerevisiae deletion strains, locus YLR357W, strain rsc2, hits give low values 0.969 | S. cerevisiae deletion strains, locus YLR370C, strain arc18, hits give low values 0.985 | S. cerevisiae deletion strains, locus YLR371W, strain rom2, hits give low values 0.993 | S. cerevisiae deletion strains, locus YLR384C, strain iki3, hits give low values 0.967 | S. cerevisiae deletion strains, locus YLR418C, strain cdc73, hits give low values 0.99 | S. cerevisiae deletion strains, locus YML016C, strain PPZ1, hits give low values 1.01 | S. cerevisiae deletion strains, locus YML032C, strain rad52, hits give low values 0.97 | S. cerevisiae deletion strains, locus YML120C, strain ndi1, hits give low values 0.98 | S. cerevisiae deletion strains, locus YML124C, strain tub3, hits give low values 0.992 | S. cerevisiae deletion strains, locus YMR058W, strain fet3, hits give low values 0.987 | S. cerevisiae deletion strains, locus YMR078C, strain ctf18, hits give low values 0.981 | S. cerevisiae deletion strains, locus YMR125W, strain sto1, hits give low values 0.951 | S. cerevisiae deletion strains, locus YMR129W, hits give low values 0.975 | S. cerevisiae deletion strains, locus YMR205C, strain PFK2, hits give low values 0.986 | S. cerevisiae deletion strains, locus YMR223W, strain ubp8, hits give low values 1.03 | S. cerevisiae deletion strains, locus YMR231W, strain pep5, hits give low values 0.972 | S. cerevisiae deletion strains, locus YMR263W, strain SAP30, hits give low values 0.977 | S. cerevisiae deletion strains, locus YMR307W, strain GAS1, hits give low values 1.04 | S. cerevisiae deletion strains, locus YNL067W, strain RPL9B, hits give low values 0.982 | S. cerevisiae deletion strains, locus YNL071W, strain lat1, hits give low values 0.989 | S. cerevisiae deletion strains, locus YNL128W, strain TEP1, hits give low values 0.989 | S. cerevisiae deletion strains, locus YNL153C, strain GIM3, hits give low values 0.985 | S. cerevisiae deletion strains, locus YNL183C, strain NPR1, hits give low values 0.938 | S. cerevisiae deletion strains, locus YNL209W, strain ssb2, hits give low values 0.995 | S. cerevisiae deletion strains, locus YNL233W, strain BNI4, hits give low values 0.997 | S. cerevisiae deletion strains, locus YNL248C, strain rpa49, hits give low values 1.01 | S. cerevisiae deletion strains, locus YNL250W, strain rad50, hits give low values 0.991 | S. cerevisiae deletion strains, locus YNL271C, strain bni1, hits give low values 0.992 | S. cerevisiae deletion strains, locus YNL298W, strain CLA4, hits give low values 0.97 | S. cerevisiae deletion strains, locus YNL307C, strain MCK1, hits give low values 0.999 | S. cerevisiae deletion strains, locus YNL322C, strain KRE1 (second series), hits give low values 0.964 | S. cerevisiae deletion strains, locus YNL322C, strain KRE1, hits give low values 0.99 | S. cerevisiae deletion strains, locus YNR049C, strain mso1, hits give low values 0.974 | S. cerevisiae deletion strains, locus YNR052C, strain pop2, hits give low values 0.984 | S. cerevisiae deletion strains, locus YOL006C, strain TOP1, hits give low values 0.975 | S. cerevisiae deletion strains, locus YOL012C, strain htz1 0.729 | S. cerevisiae deletion strains, locus YOL147C, strain pex11, hits give low values 1 | S. cerevisiae deletion strains, locus YOR001W, strain rrp6, hits give low values 0.969 | S. cerevisiae deletion strains, locus YOR061W, strain CKA2, hits give low values 1 | S. cerevisiae deletion strains, locus YOR069W, strain VPS5, hits give low values 0.995 | S. cerevisiae deletion strains, locus YOR070C, strain gyp1, hits give low values 0.994 | S. cerevisiae deletion strains, locus YOR080W, strain dia2, hits give low values 0.951 | S. cerevisiae deletion strains, locus YOR083W, strain WHI5, hits give low values 0.971 | S. cerevisiae deletion strains, locus YOR106W, strain vam3, hits give low values 0.925 | S. cerevisiae deletion strains, locus YOR136W, strain idh2, hits give low values 0.985 | S. cerevisiae deletion strains, locus YOR144C, strain elg1, hits give low values 0.991 | S. cerevisiae deletion strains, locus YOR184W, strain ser1, hits give low values 0.989 | S. cerevisiae deletion strains, locus YOR231W, strain MKK1, hits give low values 0.986 | S. cerevisiae deletion strains, locus YOR265W, strain rbl2, hits give low values 0.985 | S. cerevisiae deletion strains, locus YOR270C, strain vph1, hits give low values 0.956 | S. cerevisiae deletion strains, locus YOR290C, strain snf2, hits give low values 1 | S. cerevisiae deletion strains, locus YOR316C, strain cot1, hits give low values 0.972 | S. cerevisiae deletion strains, locus YPL051W, strain arl3, hits give low values 0.99 | S. cerevisiae deletion strains, locus YPL055C, strain LGE1, hits give low values 0.944 | S. cerevisiae deletion strains, locus YPL078C, strain atp4, hits give low values 0.954 | S. cerevisiae deletion strains, locus YPL106C, strain sse1, hits give low values 0.982 | S. cerevisiae deletion strains, locus YPL240C, strain hsp82, hits give low values 0.976 | S. cerevisiae deletion strains, locus YPL241C, strain CIN2, hits give low values 0.999 | S. cerevisiae deletion strains, locus YPL256C, strain CLN2, hits give low values 1 | S. cerevisiae deletion strains, locus YPR119W, strain clb2, hits give low values 0.994 | S. cerevisiae deletion strains, locus YPR141C, strain kar3, hits give low values 0.979 | S. cerevisiae deletion strains, locus YPR163C, strain tif3, hits give low values 0.992 | S. cerevisiae deletion strains, locus YPR167C, strain met16, hits give low values 0.986 | S. cerevisiae deletion strains, strain wtn01, hits give low values 0.96 | S. cerevisiae strains, strain wild type, hits give low values 0.996
